Screening data: PubChem, National Center for Advancing Translational Sciences (NCATS)
Sampled rows, rich in hits. Any-hit rate of the full collection: about 7.9%.
HCV inh: HCV inhibition; Huh7.5.1 HCVcc-Cre infection, luciferase reporter, 44 h; Potency, µM (doses to about 41.8 µM), hits mostly inhibitors; hit rate 3.4% among 340,000; active = well fitted inhibition curve with a large enough effect; inconclusive = small, poorly fitted or top-dose-only effect, or another doubt; inactive = no such curve, though single readings can be large or run the other way
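1,000 cells/well; 4 h culture; + compound; + HCVcc-Cre (~0.5 moi); 44 h; luciferase substrate, RT 15 min; read 15 sec.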
Marburg entry inh: blocks Marburg virus binding to or entry into cells; Marburg virus pseudotyped entry inhibition, cell reporter; Potency, µM (titrated, usually from 37.8 µM), hits mostly inhibitors; hit rate 1.8% among 300,000; AID 540276; calls by dose curve; tested in HEK293 cells
FMDV antiviral: blocks foot and mouth disease virus; Potency, µM (series often up to 57.9 µM), actives largely listed as inhibitors; FMDV antiviral cell-based qHTS; hit rate 1.2% among 410,000; calls by dose curve; tested in HEK293T cells; also: read-out not given here; nearly all actives have a fitted effect of over 45% in size
Lassa entry inh: blocks Lassa virus binding to or entry into cells. hit rate 1.2% among 300,000. Potency, µM (doses to about 37.9 µM), most hits filed as inhibitors. AID 540256. Lassa virus pseudotype entry inhibition, cell reporter; calls by dose curve; tested in HEK293 cells; also: nearly all actives have a fitted effect of over 50% in size
HCMV antiviral: inhibitors of human cytomegalovirus; HFF cells, HCMV-luciferase reporter, 72 h; active compounds read low; activity change, negative = inhibition, % at 57.5 µM; hit rate 4.5% among 410,000; AID 1259415; in the data active = activity change below about -60%; inconclusive = no clear call, values can overlap the other calls; inactive = above about -39%
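Two-dose cell screen: HFF monolayers treated with compounds and infected with luciferase-expressing HCMV at 1 PFU/cell, 72 h at 37C, then lysed for luciferase measurement.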
Each line names hits and unclear results; the compound was inactive in the other large screens.

COc1ccc(C(=O)c2ccc(Cl)c([N+](=O)[O-])c2)cc1	HCV inh inconclusive, Marburg entry inh 5.8µM, FMDV antiviral inconclusive, Lassa entry inh inconclusive, HCMV antiviral -83
O=C(CSc1nnc2[nH]c(=O)cc(-c3ccccc3)n12)Nc1ccc(OC(F)(F)F)cc1	none (no result: HCV inh, Marburg entry inh)
CCOc1ccccc1CN1CCCC(c2nc(C)ncc2-c2ccc(F)cc2)C1 (configuration not stated)	none (no result: HCV inh, Marburg entry inh, Lassa entry inh, HCMV antiviral)
O=C1COc2ccc(-c3csc(=Nc4ccc(OC(F)F)cc4)n3CC3CCCO3)cc2N1 (configuration not stated)	HCV inh inconclusive, FMDV antiviral 22µM, Lassa entry inh inconclusive, HCMV antiviral -94
CCOc1ccccc1CNC(=O)c1cc2n(n1)CCCN(Cc1ccc(C)cc1)C2=O	none (no result: HCV inh, Marburg entry inh)
CC(C)CCN1C(Nc2ccccc2)=NC[C@@H]1Cc1ccccc1	none (no result: Marburg entry inh, Lassa entry inh)
Cc1cc(-n2c(C)cc(C(=O)CCl)c2C)no1	HCV inh inconclusive, Marburg entry inh 2.8µM, FMDV antiviral 22µM, Lassa entry inh inconclusive, HCMV antiviral -96
CCOC(=O)c1c(NC(=O)CSc2nnc(C)s2)sc2c1CCCCC2	HCV inh 10µM, Marburg entry inh inconclusive, FMDV antiviral inconclusive
CC(C)c1c(C(=O)NCC(C)(C)N2CCOCC2)cnn1-c1nccc(-c2cccs2)n1	none (no result: HCV inh, Marburg entry inh, Lassa entry inh, HCMV antiviral)
COc1cc(NC(=S)N2CCN(S(=O)(=O)c3ccc(F)cc3)CC2)cc(OC)c1	Lassa entry inh inconclusive
COc1ccc(C2=CC(=O)N(Nc3ccccc3)C2=O)cc1	Marburg entry inh inconclusive, FMDV antiviral inconclusive
CCC(c1nnnn1CCc1ccccc1)N(Cc1ccco1)Cc1cc2c(C)ccc(C)c2[nH]c1=O (configuration not stated)	HCV inh 11µM, Marburg entry inh 14µM, Lassa entry inh inconclusive
C/C(=C\c1ccccc1F)C(=O)c1c(C)cc(C)[nH]c1=O	none
COc1ccc(C(=O)CSc2nnc(-c3cc4ccccc4cc3O)n2Cc2ccco2)cc1	HCV inh 11µM, FMDV antiviral inconclusive, Lassa entry inh inconclusive
CC(C)(C)c1ccc(/C=C/C(=O)Nc2ccc(S(N)(=O)=O)cc2)cc1	Marburg entry inh inconclusive, FMDV antiviral inconclusive, HCMV antiviral inconclusive (no result: HCV inh)
CN1CCN(c2ccc(NC(=O)c3cc4ccccc4o3)cc2)CC1	HCV inh inconclusive (no result: Marburg entry inh, Lassa entry inh)
COc1ccc(OC)c(N(CC(=O)NCC2CCCO2)S(=O)(=O)c2ccccc2)c1 (configuration not stated)	HCMV antiviral -63
O=C1c2cccc(O)c2C(=O)c2c(O)cc(CO)cc21	none (no result: Marburg entry inh, Lassa entry inh, HCMV antiviral)
c1ccc(-c2cnc(-c3cccnc3)o2)cc1	HCV inh inconclusive, Marburg entry inh inconclusive
COc1cc(Nc2ccc(S(N)(=O)=O)cc2)c([N+](=O)[O-])nc1[N+](=O)[O-]	none (no result: Marburg entry inh, Lassa entry inh)
CC(C)NC(=O)CSc1c2c(nc3ccccc13)CCCC2	HCMV antiviral -72
Cc1ccc(OCCN2CCN(C(=O)CCC(=O)Nc3nnc(C)s3)CC2)cc1	FMDV antiviral inconclusive, HCMV antiviral -101
CCN(CC)S(=O)(=O)c1ccc(C(=O)NCCSc2c(-c3ccc(C)cc3)[nH]c3ccccc23)cc1	Marburg entry inh inconclusive, Lassa entry inh inconclusive (no result: HCV inh)
COc1ccc(C(=O)N2CCCCCC2)cc1OC1CCN(C(C)=O)CC1	HCMV antiviral -78 (no result: HCV inh)
Cc1ccc(N(C)S(=O)(=O)c2ccc(-c3cc(C)no3)s2)cc1	HCV inh inconclusive (no result: Marburg entry inh, Lassa entry inh)
CC(C)(C)c1ccc2c(c1)OC(C(=O)N/N=C\c1ccc[nH]1)CO2 (configuration not stated)	HCV inh 1µM, FMDV antiviral inconclusive (no result: Marburg entry inh, Lassa entry inh)
Cc1csc(N/N=C/c2ccccn2)n1	HCV inh inconclusive, Marburg entry inh inconclusive, FMDV antiviral inconclusive, Lassa entry inh inconclusive, HCMV antiviral -103
CC(/C=C/c1cccc(Oc2ccc(F)cc2)c1)N(O)C(N)=O (configuration not stated)	Marburg entry inh inconclusive, Lassa entry inh inconclusive (no result: HCV inh, HCMV antiviral)
CCn1c(=O)c([N+](=O)[O-])c(NCCc2ccc(OC)c(OC)c2)c2ccccc21	HCV inh inconclusive, Marburg entry inh inconclusive, FMDV antiviral 22µM, Lassa entry inh inconclusive, HCMV antiviral -72
CC(C)OC(=O)CC(=O)CSc1nc(-c2ccc(F)cc2)cc(-c2ccccc2)c1C#N	HCV inh inconclusive, Marburg entry inh inconclusive, Lassa entry inh inconclusive, HCMV antiviral -62
CN(C)c1ncc2ncc(=O)n(C3CC3)c2n1	none (no result: HCV inh, Marburg entry inh, Lassa entry inh, HCMV antiviral)
Cc1ccc(NC(=O)c2sc3nc4c(cc3c2N)CN(Cc2ccccc2)CC4)cc1	Marburg entry inh inconclusive, HCMV antiviral -63 (no result: HCV inh)
CCC[C@H]1CN(c2ccc(OC)cc2)C(=O)[C@@H]1CC(=O)NC	none (no result: HCV inh, Marburg entry inh, Lassa entry inh)
CCn1c(=O)n(-c2cccc(Cl)c2)c(=O)c2sc3ccccc3c21	Lassa entry inh inconclusive (no result: HCV inh)
O=S1(=O)N[C@@H](Cc2ccccc2)COc2cccc(N3CCN(Cc4ccccc4F)CC3)c21	FMDV antiviral inconclusive (no result: HCV inh, Marburg entry inh, Lassa entry inh)
O=C(O)CCSc1nnc(-c2ccc3c(c2)OCO3)o1	Marburg entry inh inconclusive, Lassa entry inh inconclusive, HCMV antiviral -75
CCOC(=O)CSc1nc(-c2ccc(OCC)cc2)cc(C(F)(F)F)c1C#N	none (no result: HCV inh)
CCOc1ccccc1NC(=O)CCN(c1ccc(C)cc1)S(=O)(=O)c1ccccc1	HCV inh inconclusive, Marburg entry inh 14µM, Lassa entry inh inconclusive, HCMV antiviral inconclusive
COc1ccccc1/C=C/C(=O)NC(=S)NCC1CCCO1 (configuration not stated)	Lassa entry inh inconclusive, HCMV antiviral -62
OC(CNC1CCCCC1)C(F)(F)F (configuration not stated)	none
CCOC(=O)c1ccccc1NC(=O)COC(=O)c1cc([N+](=O)[O-])ccc1N1CCOCC1	HCV inh 2.2µM, Marburg entry inh inconclusive, FMDV antiviral inconclusive, Lassa entry inh inconclusive
Cc1cc(NC(=O)CSc2c3c(nc4ccccc24)CCC3)no1	FMDV antiviral inconclusive (no result: Marburg entry inh, Lassa entry inh)
COc1cccc(-c2nn(C)c3sc(C(=O)N4CCOCC4)cc23)c1	none (no result: Marburg entry inh, Lassa entry inh)
CCOC(=O)Cn1c(=O)n(C2CCCCC2)c2nc(-c3c(F)cccc3Cl)nc(C(N)=O)c21	FMDV antiviral inconclusive, HCMV antiviral -82 (no result: HCV inh, Marburg entry inh)
c1ccc(C[n+]2cccc(-c3ccccc3)c2)cc1	Lassa entry inh inconclusive, HCMV antiviral -72
COc1ccc2c3c([nH]c2c1)[C@@H](CO)N(C(=O)C1CCOCC1)CC31CCN(Cc2nccs2)CC1	none (no result: HCV inh, Marburg entry inh, FMDV antiviral, Lassa entry inh)
NC(=O)c1c(NC(=O)Cn2cnc([N+](=O)[O-])n2)sc2c1CCCC2	none (no result: Marburg entry inh, Lassa entry inh)
CN1C(=O)/C(=C\c2ccccc2F)Sc2ccc(C(=O)NC3CCN(Cc4ccccc4)CC3)cc21	HCV inh 4µM, FMDV antiviral inconclusive, HCMV antiviral -71 (no result: Marburg entry inh, Lassa entry inh)
CCc1ccc(C(=O)NC(=S)Nc2ccc(N3CCOCC3)cc2)cc1	HCV inh inconclusive, HCMV antiviral -89 (no result: Marburg entry inh, Lassa entry inh)
CC(C)(C)c1ccc(C(=O)NCCOc2ccccc2)cc1	Marburg entry inh 1.6µM, FMDV antiviral 20µM, Lassa entry inh inconclusive, HCMV antiviral inconclusive
CCc1nnc(SCC(=O)Nc2ccc3c(c2)OCO3)o1	HCMV antiviral inconclusive
COc1ccc(CCNc2c3ccccc3nc3ccccc23)cc1OC	HCV inh inconclusive, Marburg entry inh inconclusive, Lassa entry inh inconclusive, HCMV antiviral -102
CCNC(=S)N/N=C/c1cccc(OCc2c(F)cccc2Cl)c1	HCV inh inconclusive, Marburg entry inh inconclusive, FMDV antiviral inconclusive, Lassa entry inh 9.2µM, HCMV antiviral inconclusive
CC1=C(c2ccc(Cl)cc2)S(=O)(=O)NC1=NCCCN1CCN(c2cc(C)ccc2C)CC1	FMDV antiviral inconclusive, HCMV antiviral -100 (no result: HCV inh)
